The sample as a whole holds a higher share of hits than the screen did.
Pf Dd2 growth: blocks in vitro growth of P. falciparum Dd2 | P. falciparum Dd2 growth, SYBR Green, 72 h | Potency, µM (top dose mostly 28.9 µM), hits mostly inhibitors | actives 4.3% (n = 120,000) | AID 1347417; active = well fitted inhibition curve with a large enough effect; note: nearly all actives have a fitted effect of over 65% in size
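Infected erythrocytes (Dd2, 0.3% parasitemia, 2.5% hematocrit final) are added to compound in RPMI-1640/Albumax II medium, grown 72 h at 37C in low oxygen, then lysed with saponin/Triton-X containing SYBR Green and read by fluorescence.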
A number is an active result; – = inactive.

SMILES	Pf Dd2 growth
CCN1c2cc(C(=O)Nc3ccc(OC)cc3)ccc2C(=O)N2CCCCCC21 (stereo not given)	–
COc1cccc(-c2nc3c(c(SCC(=O)Nc4cccc(C)c4C)n2)Cc2c(CO)cnc(C)c2O3)c1	–
CCCN(CCC)CCCNC(=O)C1CCN(S(=O)(=O)CC)CC1	–
CC(C)C[C@@H]1N[C@H](C(=O)NCc2ccccc2Cl)Cc2c[nH]c3cccc1c23	–
COc1ccc(NC(=O)O[C@@H]2CO[C@H]3[C@@H]2OC[C@@H]3NS(=O)(=O)c2ccccc2C#N)cc1	–
CCc1ccc2nc(N3CCC(C(=O)NCCC(C)C)CC3)sc2c1	–
O=C(NCCN1CCCCC1)c1ccc(-c2nnc3ccc(NC(=O)C4CCC4)cn23)cc1	1.26µM
CCN(CC)C(=O)C1=C(C)Nc2nc3ccccc3n2C1c1ccc(Cl)cc1 (stereo not given)	–
CCN(CC)c1ccc(NC(=O)Cn2c3ncccc3c(=O)n2-c2ccccc2)c(C)c1	–
COc1ccccc1N=c1scc(-c2ccc(S(=O)(=O)N3CCCC3)cc2)n1C	10µM
Cc1ccc(Cn2c(C(=O)O)c(CNC3CCCC3)c3ccc(C)cc32)cc1	–
CN1CC(=O)N(c2ccccc2F)Cc2c(NCc3ccc4c(c3)OCO4)ncnc21	–
Cc1ccccc1Nc1c(-c2ccc(N3CCOCC3)cc2)nc2ccc(Cl)cn12	8.9µM
c1cnc2nc(-c3c[nH]c4ccccc34)[nH]c2c1	–
CC(C)C[C@@H]1N[C@H](C(=O)NCCOc2ccccc2)Cc2c[nH]c3cccc1c23	13µM
COCCNc1cc(-c2cc(C(F)(F)F)ccn2)c2cc[nH]c2n1	10µM
O=C(NCCCc1ccccc1)c1nnn2c1COC(c1ccc(Br)cc1)C2 (stereo not given)	–
CCOC(=O)CCNC(=O)N1CCCC(c2nc(C(C)C)no2)CCNC(=O)CC1 (stereo not given)	–
COc1cc(Cl)ccc1C(=O)N1CCC2(CC1)CC(O)CCO2 (stereo not given)	–
CC(C)=CCC1(CO)CCCN(C(=O)c2cccn2C2CC2)C1 (stereo not given)	–
CC(C)n1ccnc1C1CCCN(S(=O)(=O)c2ccccc2Cl)C1 (stereo not given)	–
O=C(NCC1CN(C(=O)Cc2cccc(Cl)c2)CC12CN(c1ccccc1)C2)C1CC1 (stereo not given)	8.91µM
CCc1ccc(S(=O)(=O)N2[C@@H]3CC[C@H]2CC(NC(=O)c2ccncc2)C3)cc1 (stereo not given in full)	–
CCCN(C(=O)c1cn(CC(C)C)c(=O)c2cc(OC)c(OC)cc12)c1cccc(C)c1	–
Cc1nc(CC2CCN(C(=O)Cc3ccccc3)CC2)n[nH]1	–
SMILES	Pf Dd2 growth
Cc1noc([C@@H]2CC(F)(F)CN2C(=O)c2ccoc2)n1	–
O=C(NC1CCCCC1)C1CN(S(=O)(=O)c2ccccc2F)CC12CCOCC2 (stereo not given)	–
COC(=O)c1ccc(Cn2nnc3c(=O)[nH]c(C4CCCN(S(=O)(=O)c5ccccc5Cl)C4)nc32)cc1 (stereo not given)	7.94µM
Cc1noc(C)c1-c1cc(-c2ccc(CN(C)C)cc2)cn2cncc12	2.8µM
CN1C(=O)CC(C(=O)O)C12CCN(Cc1cscn1)CC2 (stereo not given)	–
Cc1cccnc1NCCNc1nc(C(C)C)nc2c1cnn2C	–
O=C(CCC1CCCN(S(=O)(=O)c2ccccc2F)C1)NCCc1ccccc1 (stereo not given)	–
Cc1ccc(C(=O)N2CCC3(CC2)NC(=O)N(c2ccccc2)N3)cc1C	–
O=c1c2c(CO)c(-c3ccc(F)cc3)nn2ccn1Cc1cccc(F)c1	–
O=C(CCc1ccccc1)N1CCNc2cnc(Nc3cccc(C(F)(F)F)c3)nc2C1	–
O=C(Nc1nc2n(n1)C(c1ccc(Cl)cc1)C=C(c1ccccc1)N2)c1ccco1 (stereo not given)	13µM
Cc1cnc(CC2CCCNC2)n1Cc1ccc(F)cc1 (stereo not given)	–
O=C(NCc1cccs1)C1=NO[C@@H]2CN(c3cccnc3)C[C@H]12	–
CC(C)(CN1CCOCC1)CN1CCCN(Cc2cccnc2)CC1	–
CC1CCCN(C(=O)c2ccc(CSc3nc4ccncc4n3Cc3ccccc3)cc2)C1 (stereo not given)	11.2µM
CC(=O)Nc1ccc(CN2CCn3c(nnc3-c3ccc(Cl)cc3)C2)cc1	–
CCOC(=O)C1(Cc2ccccc2)CCNCC1	5.6µM
CCCS(=O)(=O)N1CCC(CCOC)(NC(=O)C2CC2)CC1	–
Cc1ncc2n1C(=O)N(C1CCN(C(=O)Nc3ccccc3)CC1)C2	–
CC(C)c1ccc(C2=CC(c3cccc(Cl)c3)n3ncnc3N2)cc1 (stereo not given)	–
Cc1cc(Cn2cc3c4c(cccc42)[C@H](CC(C)C)N[C@H](C(=O)NCCN2CCOCC2)C3)no1	–
COc1ccc(NC(=O)N2CCC(N3CC4CC(C3)[C@H]3CCCC(=O)N3C4)CC2)cc1OC (stereo not given in full)	–
CCOC(=O)C1CCN(C(=O)CC(c2ccc(OC)c(OC)c2)c2c[nH]c3c(CC)cccc23)CC1 (stereo not given)	1.3µM
CCc1c(CN2CCN(c3ccccc3F)CC2)csc1C	–
C1=C(c2cc(-c3cccc4cn[nH]c34)cn3cncc23)CCOC1	–
SMILES	Pf Dd2 growth
COc1ccc(CN2CCC3(CN[S+](=O)([O-])c4ccccc4N3)C2)cc1 (stereo not given)	–
CCc1cccc(OCC(=O)c2ccc3c(c2)N(CC(=O)N(C)Cc2ccccc2)C(=O)CO3)c1	–
COCCn1c(C)cnc1CC1CCCN(C(=O)c2ccnn2C)C1 (stereo not given)	–
Cc1c(CCNC(=O)c2ccc(Br)o2)sc2nc(-c3ccc(Cl)cc3)nn12	–
O=C(Nc1ccc(-c2nnc3n2CCCC3)cc1)c1ccc(Cl)cc1	5µM
CCc1cccc(C)c1NC(=O)C1CCCN1S(=O)(=O)c1cccc2nsnc12 (stereo not given)	5µM
COc1ccc(C2Cn3nnc(C(=O)N4CCC(C(=O)NC5CC5)CC4)c3CO2)cc1 (stereo not given)	–
Cc1nc2n(c1C(=O)N(C)C)CCN(C(=O)c1cc(=O)n(C)c(=O)n1C)C2	–
Cn1cncc1C(=O)N1CCCn2ccnc2C1c1ccccc1 (stereo not given)	–
CN1CCN([C@H]2CCN(C(=O)c3ccc(N(C)C)nc3)C[C@H]2CCC(=O)O)CC1	–
COc1ccc(-c2noc([C@@H]3CCCN3C(=O)Cc3ccc(F)cc3)n2)cc1OC	–
c1ccc2c(c1)COC1(CCNC1)CN2CC1CCCCC1 (stereo not given)	13µM
COc1ccc(C(=O)NCc2ccnc3[nH]ccc23)cc1	–
CCOc1ccc(C2Cn3nnc(-c4nc(-c5ccccc5Cl)no4)c3CO2)cc1 (stereo not given)	–
COc1ccc(-c2n[nH]c3c2CC(=O)N(c2ccccc2)C3)cn1	–
CCNC(=O)NC[C@H]1O[C@H](Cc2cc(CN(C)Cc3ccccc3)on2)CC[C@@H]1O	–
O=C1NC[C@@H](CCC(=O)N2CCCCC2)N2C[C@@H](NC(=S)Nc3ccc(Cl)cc3)C[C@@H]12	6.31µM
CCOc1ccc(CN2C(=O)C3(CCOCC3)CC2c2nnnn2C(C)(C)C)cc1 (stereo not given)	–
CN1CCCCCCN(C(=O)c2ccnn2C)[C@H]2CCC[C@H]2C1=O	–
Cc1cc(Cl)ccc1NC(=O)N1C[C@@H](F)C[C@H]1C(=O)N1CCc2ccccc2C1	–
